Experimental findings from ChEMBL document CHEMBL1961873, “Compounds: GSK PKIS; Assays: Nanosyn kinase panel” (2012) are described below.

Assay [1] addresses Protein kinase C gamma type (Homo sapiens) (UniProt P05129). The conditions noted are these: at 1 µM.
For assay [2], the target named is T1, Protein kinase C iota type (Homo sapiens) (UniProt P41743).
T1 sequence (whole entry): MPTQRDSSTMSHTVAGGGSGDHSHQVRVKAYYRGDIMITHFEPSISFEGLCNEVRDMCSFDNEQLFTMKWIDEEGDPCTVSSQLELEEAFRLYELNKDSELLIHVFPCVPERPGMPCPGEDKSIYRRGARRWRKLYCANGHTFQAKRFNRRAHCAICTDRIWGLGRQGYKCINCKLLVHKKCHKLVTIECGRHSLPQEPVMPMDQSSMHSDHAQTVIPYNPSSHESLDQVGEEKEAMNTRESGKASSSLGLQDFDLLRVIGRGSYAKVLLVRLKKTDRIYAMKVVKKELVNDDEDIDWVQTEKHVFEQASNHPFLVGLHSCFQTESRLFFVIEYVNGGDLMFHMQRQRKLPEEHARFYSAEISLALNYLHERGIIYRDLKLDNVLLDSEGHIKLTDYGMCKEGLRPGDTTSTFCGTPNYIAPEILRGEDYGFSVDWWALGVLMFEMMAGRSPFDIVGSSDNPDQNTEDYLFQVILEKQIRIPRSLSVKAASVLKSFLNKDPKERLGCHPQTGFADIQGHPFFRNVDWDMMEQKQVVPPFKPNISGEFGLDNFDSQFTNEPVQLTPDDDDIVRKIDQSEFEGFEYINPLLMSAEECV
The settings on record: at 0.1 µM.

Assay [3] deals with T1, Protein kinase C iota type (Homo sapiens). The conditions noted are these: at 1 µM.
Assay [4] has as its target Protein kinase C theta type (Homo sapiens) (UniProt Q04759). The settings on record: at 0.1 µM.
Assay [5] shares this target. The settings on record: at 1 µM.
Assay [6] has as its target Protein kinase C beta type (Homo sapiens) (UniProt P05771). The conditions noted are these: at 0.1 µM.
For assay [7] the target is unchanged. The settings on record: at 1 µM.
Assay [8] has as its target T2, Serine/threonine-protein kinase D1 (Homo sapiens) (UniProt Q15139).
T2 sequence (whole entry): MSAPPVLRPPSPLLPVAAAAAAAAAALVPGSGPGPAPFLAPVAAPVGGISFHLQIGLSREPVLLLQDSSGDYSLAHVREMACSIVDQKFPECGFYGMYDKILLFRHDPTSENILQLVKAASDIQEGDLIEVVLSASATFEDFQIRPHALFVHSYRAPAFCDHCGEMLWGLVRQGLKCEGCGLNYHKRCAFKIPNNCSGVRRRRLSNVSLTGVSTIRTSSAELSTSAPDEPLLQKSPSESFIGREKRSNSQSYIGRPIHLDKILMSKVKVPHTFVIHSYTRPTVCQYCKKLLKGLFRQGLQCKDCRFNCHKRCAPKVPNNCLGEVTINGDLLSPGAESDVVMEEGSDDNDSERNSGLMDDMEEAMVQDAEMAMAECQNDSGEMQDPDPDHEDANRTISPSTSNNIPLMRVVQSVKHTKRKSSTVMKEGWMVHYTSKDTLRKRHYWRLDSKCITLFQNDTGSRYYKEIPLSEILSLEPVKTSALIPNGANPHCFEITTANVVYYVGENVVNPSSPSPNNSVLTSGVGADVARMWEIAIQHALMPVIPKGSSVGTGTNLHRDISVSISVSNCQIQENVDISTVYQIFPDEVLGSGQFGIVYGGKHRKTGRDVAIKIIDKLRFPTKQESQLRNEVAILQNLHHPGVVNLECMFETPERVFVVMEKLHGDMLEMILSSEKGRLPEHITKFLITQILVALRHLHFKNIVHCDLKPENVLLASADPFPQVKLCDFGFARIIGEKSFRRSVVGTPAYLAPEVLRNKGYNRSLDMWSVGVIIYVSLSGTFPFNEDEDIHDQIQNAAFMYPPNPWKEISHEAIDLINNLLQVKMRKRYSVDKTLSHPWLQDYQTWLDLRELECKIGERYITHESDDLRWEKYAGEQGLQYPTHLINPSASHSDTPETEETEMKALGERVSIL
The settings on record: at 0.1 µM.

The target in assay [9] is T2, Serine/threonine-protein kinase D1 (Homo sapiens). The settings on record: at 1 µM.
Assay [10] addresses T3, Serine/threonine-protein kinase D2 (Homo sapiens) (UniProt Q9BZL6).
T3 sequence (whole entry): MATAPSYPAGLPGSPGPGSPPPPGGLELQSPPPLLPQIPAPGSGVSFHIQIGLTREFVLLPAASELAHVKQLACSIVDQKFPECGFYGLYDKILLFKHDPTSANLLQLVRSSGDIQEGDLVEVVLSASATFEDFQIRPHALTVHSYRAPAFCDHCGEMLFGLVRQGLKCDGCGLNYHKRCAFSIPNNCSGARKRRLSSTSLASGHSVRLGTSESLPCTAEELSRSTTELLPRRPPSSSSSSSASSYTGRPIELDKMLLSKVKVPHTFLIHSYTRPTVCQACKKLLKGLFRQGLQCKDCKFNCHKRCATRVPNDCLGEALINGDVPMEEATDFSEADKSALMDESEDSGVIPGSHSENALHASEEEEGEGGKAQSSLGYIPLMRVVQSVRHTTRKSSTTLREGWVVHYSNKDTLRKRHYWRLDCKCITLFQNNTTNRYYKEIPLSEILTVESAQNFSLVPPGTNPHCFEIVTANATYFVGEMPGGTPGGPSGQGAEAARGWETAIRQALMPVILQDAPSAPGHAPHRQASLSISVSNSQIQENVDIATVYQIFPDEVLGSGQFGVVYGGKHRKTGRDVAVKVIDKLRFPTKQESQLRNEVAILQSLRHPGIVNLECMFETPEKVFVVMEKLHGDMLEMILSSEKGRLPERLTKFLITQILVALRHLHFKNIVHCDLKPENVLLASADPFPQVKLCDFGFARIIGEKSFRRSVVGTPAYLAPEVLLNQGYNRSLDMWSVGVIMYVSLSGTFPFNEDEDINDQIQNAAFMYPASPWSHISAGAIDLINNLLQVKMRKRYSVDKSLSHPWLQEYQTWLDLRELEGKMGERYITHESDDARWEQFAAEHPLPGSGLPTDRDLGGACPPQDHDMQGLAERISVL
The settings on record: at 0.1 µM.

Assay [11] deals with T3, Serine/threonine-protein kinase D2 (Homo sapiens). The settings on record: at 1 µM.
Assay [12] deals with T4, Serine/threonine-protein kinase D3 (Homo sapiens) (UniProt O94806).
T4 sequence (whole entry): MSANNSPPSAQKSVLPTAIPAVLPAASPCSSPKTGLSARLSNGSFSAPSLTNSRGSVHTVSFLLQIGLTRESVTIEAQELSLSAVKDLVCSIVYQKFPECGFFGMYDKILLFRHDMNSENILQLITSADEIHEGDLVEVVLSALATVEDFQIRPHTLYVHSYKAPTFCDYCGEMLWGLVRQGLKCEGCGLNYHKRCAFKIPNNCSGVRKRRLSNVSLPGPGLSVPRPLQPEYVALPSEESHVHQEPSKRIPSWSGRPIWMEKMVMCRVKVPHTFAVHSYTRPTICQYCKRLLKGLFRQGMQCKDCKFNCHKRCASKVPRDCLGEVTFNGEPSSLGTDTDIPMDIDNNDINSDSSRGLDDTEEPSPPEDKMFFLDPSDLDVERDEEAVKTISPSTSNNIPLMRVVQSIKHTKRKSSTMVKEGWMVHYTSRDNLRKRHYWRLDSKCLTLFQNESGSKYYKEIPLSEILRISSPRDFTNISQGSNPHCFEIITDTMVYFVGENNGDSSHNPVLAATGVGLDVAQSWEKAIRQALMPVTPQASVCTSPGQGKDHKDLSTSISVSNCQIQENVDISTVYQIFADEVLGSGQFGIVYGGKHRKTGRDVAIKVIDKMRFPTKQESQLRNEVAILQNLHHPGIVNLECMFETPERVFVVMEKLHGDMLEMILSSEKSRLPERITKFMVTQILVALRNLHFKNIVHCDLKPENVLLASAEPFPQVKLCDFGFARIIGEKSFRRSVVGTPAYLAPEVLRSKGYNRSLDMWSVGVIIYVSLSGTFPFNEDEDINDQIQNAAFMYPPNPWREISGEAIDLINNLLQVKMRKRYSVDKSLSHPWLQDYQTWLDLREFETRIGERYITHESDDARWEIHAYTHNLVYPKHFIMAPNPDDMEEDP
The settings on record: at 0.1 µM.

The target in assay [13] is T4, Serine/threonine-protein kinase D3 (Homo sapiens). The conditions noted are these: at 1 µM.
Assay [14] deals with T5, cGMP-dependent protein kinase 1 (Homo sapiens) (UniProt Q13976).
T5 sequence (whole entry): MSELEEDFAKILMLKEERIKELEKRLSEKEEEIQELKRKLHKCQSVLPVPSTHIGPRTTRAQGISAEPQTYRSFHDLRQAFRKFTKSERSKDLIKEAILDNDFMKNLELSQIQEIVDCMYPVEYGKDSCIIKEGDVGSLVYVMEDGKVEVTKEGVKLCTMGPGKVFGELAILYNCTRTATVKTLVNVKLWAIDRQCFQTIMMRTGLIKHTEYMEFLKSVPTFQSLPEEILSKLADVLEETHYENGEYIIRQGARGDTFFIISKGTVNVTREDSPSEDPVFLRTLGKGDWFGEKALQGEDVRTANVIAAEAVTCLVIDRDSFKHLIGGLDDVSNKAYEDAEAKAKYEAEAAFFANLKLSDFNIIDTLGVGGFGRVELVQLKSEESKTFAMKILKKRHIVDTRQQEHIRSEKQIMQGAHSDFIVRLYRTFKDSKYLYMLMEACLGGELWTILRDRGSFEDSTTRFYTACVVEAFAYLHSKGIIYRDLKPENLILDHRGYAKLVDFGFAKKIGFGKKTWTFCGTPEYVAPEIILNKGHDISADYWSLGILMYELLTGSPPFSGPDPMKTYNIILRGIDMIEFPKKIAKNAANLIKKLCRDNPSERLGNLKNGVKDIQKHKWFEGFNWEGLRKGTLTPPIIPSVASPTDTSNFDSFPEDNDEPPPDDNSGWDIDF
The settings on record: at 0.1 µM.

Assay [15] addresses T5, cGMP-dependent protein kinase 1 (Homo sapiens). The settings on record: at 1 µM.
For assay [16], the target named is T6, cGMP-dependent protein kinase 2 (Homo sapiens) (UniProt Q13237).
T6 sequence (whole entry): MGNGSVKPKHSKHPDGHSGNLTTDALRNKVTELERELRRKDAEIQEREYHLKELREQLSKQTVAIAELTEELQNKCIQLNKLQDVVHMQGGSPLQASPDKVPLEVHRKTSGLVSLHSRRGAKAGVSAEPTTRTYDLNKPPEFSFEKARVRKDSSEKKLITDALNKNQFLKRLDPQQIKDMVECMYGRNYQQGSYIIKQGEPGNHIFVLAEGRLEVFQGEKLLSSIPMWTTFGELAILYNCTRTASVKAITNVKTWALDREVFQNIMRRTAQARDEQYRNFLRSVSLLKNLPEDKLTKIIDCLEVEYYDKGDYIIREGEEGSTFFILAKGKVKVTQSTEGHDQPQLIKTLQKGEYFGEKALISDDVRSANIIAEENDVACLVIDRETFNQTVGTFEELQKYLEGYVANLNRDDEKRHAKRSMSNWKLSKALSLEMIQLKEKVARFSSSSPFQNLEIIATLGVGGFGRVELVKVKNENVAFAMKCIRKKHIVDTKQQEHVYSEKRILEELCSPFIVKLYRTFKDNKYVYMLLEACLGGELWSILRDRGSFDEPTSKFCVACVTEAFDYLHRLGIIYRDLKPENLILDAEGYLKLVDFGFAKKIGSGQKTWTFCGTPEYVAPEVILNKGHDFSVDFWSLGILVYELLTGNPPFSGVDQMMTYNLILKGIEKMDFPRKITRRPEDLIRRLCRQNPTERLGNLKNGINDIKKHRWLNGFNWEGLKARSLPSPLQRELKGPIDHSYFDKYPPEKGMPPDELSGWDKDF
The settings on record: at 0.1 µM.

Assay [17] deals with T6, cGMP-dependent protein kinase 2 (Homo sapiens). The settings on record: at 1 µM.
The target of assay [18] is T7, cAMP-dependent protein kinase catalytic subunit PRKX (Homo sapiens) (UniProt P51817).
T7 sequence (whole entry): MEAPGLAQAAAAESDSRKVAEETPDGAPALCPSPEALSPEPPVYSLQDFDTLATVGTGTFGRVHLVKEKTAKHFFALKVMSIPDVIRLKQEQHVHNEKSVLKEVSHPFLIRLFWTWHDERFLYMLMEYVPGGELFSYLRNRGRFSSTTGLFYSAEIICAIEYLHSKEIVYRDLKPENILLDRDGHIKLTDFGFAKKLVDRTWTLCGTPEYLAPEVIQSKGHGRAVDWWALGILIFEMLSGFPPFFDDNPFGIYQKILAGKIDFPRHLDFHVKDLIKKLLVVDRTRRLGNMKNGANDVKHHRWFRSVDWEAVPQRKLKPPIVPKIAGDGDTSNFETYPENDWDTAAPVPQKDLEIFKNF
The conditions noted are these: at 0.1 µM.

For assay [19], the target named is T7, cAMP-dependent protein kinase catalytic subunit PRKX (Homo sapiens). The settings on record: at 1 µM.
Assay [20] has as its target Rho-associated protein kinase 1 (Homo sapiens) (UniProt Q13464). The settings on record: at 0.1 µM.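 Note: values are mean percent inhibition of ROCK1.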

Chain of Protein kinase C theta type (Homo sapiens) (Q04759 whole entry, looked up): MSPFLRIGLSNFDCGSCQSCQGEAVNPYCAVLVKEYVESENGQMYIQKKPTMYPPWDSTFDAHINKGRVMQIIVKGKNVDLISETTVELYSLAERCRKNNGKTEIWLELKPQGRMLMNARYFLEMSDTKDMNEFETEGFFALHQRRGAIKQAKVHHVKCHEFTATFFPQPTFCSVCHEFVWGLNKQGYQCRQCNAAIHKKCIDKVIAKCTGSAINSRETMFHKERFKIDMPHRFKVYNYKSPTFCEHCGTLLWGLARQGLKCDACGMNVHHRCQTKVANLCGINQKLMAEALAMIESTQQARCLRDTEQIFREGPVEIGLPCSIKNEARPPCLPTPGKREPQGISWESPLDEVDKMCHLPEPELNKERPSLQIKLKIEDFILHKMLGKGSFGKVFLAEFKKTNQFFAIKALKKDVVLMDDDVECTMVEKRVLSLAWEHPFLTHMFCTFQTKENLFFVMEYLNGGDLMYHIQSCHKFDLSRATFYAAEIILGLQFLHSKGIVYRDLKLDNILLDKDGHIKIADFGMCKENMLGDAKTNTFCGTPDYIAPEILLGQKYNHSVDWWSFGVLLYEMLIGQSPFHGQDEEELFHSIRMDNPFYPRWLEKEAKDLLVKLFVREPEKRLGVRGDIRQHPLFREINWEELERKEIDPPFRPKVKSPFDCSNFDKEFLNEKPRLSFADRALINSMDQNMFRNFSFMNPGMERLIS
Chain of Protein kinase C beta type (Homo sapiens) (P05771 2-671 limits assumed): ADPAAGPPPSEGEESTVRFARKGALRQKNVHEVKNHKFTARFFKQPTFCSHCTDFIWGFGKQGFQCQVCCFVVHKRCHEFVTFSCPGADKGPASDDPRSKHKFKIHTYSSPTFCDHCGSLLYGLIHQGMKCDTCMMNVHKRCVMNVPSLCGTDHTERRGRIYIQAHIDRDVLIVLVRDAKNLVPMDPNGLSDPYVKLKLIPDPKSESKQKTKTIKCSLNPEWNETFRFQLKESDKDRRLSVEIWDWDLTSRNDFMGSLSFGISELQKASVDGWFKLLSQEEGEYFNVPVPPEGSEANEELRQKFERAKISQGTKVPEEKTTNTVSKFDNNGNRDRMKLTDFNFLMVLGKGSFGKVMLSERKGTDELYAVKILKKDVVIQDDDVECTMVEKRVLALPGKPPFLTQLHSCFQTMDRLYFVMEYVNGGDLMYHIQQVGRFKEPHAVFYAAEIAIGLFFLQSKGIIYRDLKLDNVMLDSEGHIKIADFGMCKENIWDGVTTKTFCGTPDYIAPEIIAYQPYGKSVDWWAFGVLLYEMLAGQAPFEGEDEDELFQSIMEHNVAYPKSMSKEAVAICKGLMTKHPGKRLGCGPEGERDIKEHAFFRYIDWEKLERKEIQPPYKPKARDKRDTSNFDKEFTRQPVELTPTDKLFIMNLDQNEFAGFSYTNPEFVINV
Chain of Rho-associated protein kinase 1 (Homo sapiens) (Q13464 2-1354 limits assumed): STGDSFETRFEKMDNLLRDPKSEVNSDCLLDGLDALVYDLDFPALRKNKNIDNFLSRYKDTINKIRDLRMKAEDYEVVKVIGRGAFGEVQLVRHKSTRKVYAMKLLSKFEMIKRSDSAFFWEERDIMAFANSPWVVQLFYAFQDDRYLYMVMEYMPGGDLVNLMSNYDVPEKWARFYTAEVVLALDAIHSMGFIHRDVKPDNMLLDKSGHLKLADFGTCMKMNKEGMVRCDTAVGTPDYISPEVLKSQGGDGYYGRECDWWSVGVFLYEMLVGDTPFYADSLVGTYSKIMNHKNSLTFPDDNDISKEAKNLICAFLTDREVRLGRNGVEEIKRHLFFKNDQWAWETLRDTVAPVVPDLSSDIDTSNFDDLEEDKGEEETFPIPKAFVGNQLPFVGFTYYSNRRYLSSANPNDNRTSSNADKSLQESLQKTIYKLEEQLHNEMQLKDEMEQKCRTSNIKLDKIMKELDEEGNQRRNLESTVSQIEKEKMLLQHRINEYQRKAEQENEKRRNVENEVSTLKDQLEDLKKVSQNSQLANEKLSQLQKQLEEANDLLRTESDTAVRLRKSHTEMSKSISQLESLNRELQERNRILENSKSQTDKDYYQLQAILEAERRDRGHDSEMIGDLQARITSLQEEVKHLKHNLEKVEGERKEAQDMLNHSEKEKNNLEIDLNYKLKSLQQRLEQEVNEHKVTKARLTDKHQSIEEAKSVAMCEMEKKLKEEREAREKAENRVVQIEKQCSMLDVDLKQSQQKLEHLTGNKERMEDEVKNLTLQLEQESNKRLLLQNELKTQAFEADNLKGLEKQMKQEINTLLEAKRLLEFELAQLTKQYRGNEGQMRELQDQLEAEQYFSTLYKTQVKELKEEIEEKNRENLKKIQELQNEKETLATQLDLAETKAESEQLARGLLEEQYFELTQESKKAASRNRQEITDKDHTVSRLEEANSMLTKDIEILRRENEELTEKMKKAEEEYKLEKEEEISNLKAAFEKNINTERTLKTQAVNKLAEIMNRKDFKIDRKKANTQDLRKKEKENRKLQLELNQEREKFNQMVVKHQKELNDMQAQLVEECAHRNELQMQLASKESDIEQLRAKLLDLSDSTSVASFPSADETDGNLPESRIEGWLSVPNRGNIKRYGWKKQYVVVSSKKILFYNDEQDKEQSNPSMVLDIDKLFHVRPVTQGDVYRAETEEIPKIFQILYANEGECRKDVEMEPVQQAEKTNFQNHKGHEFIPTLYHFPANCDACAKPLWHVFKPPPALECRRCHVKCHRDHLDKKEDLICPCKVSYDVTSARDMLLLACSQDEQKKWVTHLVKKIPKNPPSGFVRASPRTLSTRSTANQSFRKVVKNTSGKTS

Take `NS(=O)(=O)c1ccc(Nc2ncc(-c3ccccc3)o2)cc1`: the inhibition came to 2.49% in [1]; 2.01% in assay [2]; 1.3% in assay [3]; 1.68% in [4]; 3.14% in [5]; 0.96% in assay [6]. In addition, the inhibition is 2.07% in assay [7]; 3.47% in assay [8]; 6.2% in assay [9]; 2.92% in [10]; 5.55% in assay [11]; 3.51% in assay [12]. In addition, the inhibition came to 5.97% in assay [13]; 1.9% in [14]; 4.85% in assay [15]; 2.69% in assay [16]; 3.98% in assay [17]; 2.08% in assay [18]. Further, the inhibition turned out to be 2.5% in [19] and 0.63% in assay [20].
